The full data set covers some 7,900 targets. This sample favours those with a hit. About 0.6% of all pairs of compound and target were hits. A number with no mark means an inactive call.
How the values were obtained:
Assay in all cases: log2 fold change, soluble protein after heating vs DMSO (PISA); higher = thermal stabilisation; K562 cells, 10 uM, 30 min; active = over 0.2 and 3.5 SD of the protein, either way, in both replicates (recomputed)
bafetinib = compound: Cc1ccc(NC(=O)c2ccc(CN3CC[C@H](N(C)C)C3)c(C(F)(F)F)c2)cc1Nc1nccc(-c2cncnc2)n1 [bafetinib]
How it was run: (§1)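 Soluble protein was quantified by TMTpro 16plex LC-MS/MS after channel sums were equalised. It was obtained as the supernatant after 21,000xg for 90 min from pooled aliquots of K562 cells (2×10^6 cells/mL, 10 μM compound, 30 min) heated for 3 min across 48°C-58°C and extracted in PBS with 0.5% NP-40 at 4°C. Thermal stability values are relative to control samples and come from duplicates. They are given as log2 fold changes.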

[1] = compound: Cc1cccc(CC(=O)N2CCc3c2ccc(-c2cn(C)c4ncnc(N)c24)c3F)n1
How it was run: as §1

nilotinib = compound: Cc1cn(-c2cc(NC(=O)c3ccc(C)c(Nc4nccc(-c5cccnc5)n4)c3)cc(C(F)(F)F)c2)cn1 [nilotinib]
How it was run: as §1

[2] = compound: Cc1nc(Nc2n[nH]c3c2CN(C(=O)N[C@H](CN(C)C)c2ccccc2)C3(C)C)c2sccc2n1
How it was run: as §1

dasatinib = compound: Cc1nc(Nc2ncc(C(=O)Nc3c(C)cccc3Cl)s2)cc(N2CCN(CCO)CC2)n1 [dasatinib]
How it was run: as §1

[3] = compound: Cc1ncc(-c2ccnc(Nc3ccc(S(C)(=O)=O)cc3)n2)n1C(C)C
How it was run: as §1

[4] = compound: Cn1cc(-c2ccc3c(c2)CCN3C(=O)Cc2cccc(C(F)(F)F)c2)c2c(N)ncnc21
How it was run: as §1

[5] = compound: Cn1cc(-c2ccc3nnc(C(F)(F)c4ccc5ncccc5c4)n3n2)cn1
How it was run: as §1

mubritinib = compound: FC(F)(F)c1ccc(/C=C/c2nc(COc3ccc(CCCCn4ccnn4)cc3)co2)cc1 [mubritinib]
How it was run: as §1

[6] = compound: NC(=O)Nc1cc(-c2cccc(F)c2)sc1C(=O)N[C@H]1CCCNC1
How it was run: as §1

[7] = compound: NC(=O)c1cnc(N[C@@H]2CCCC[C@@H]2N)nc1Nc1cccc(-n2nccn2)c1
How it was run: as §1

[8] = compound: NC1(c2ccc(-c3nc4ccn5c(=O)[nH]nc5c4cc3-c3ccccc3)cc2)CCC1
How it was run: as §1

[9] = compound: NCC(=O)Nc1ccc(-n2nc(C(F)(F)F)cc2-c2ccc3c(ccc4ccccc43)c2)cc1
How it was run: as §1

entinostat = compound: Nc1ccccc1NC(=O)c1ccc(CNC(=O)OCc2cccnc2)cc1 [entinostat]
How it was run: as §1

vorinostat = compound: O=C(CCCCCCC(=O)Nc1ccccc1)NO [vorinostat]
How it was run: as §1

citarinostat = compound: O=C(CCCCCCNC(=O)c1cnc(N(c2ccccc2)c2ccccc2Cl)nc1)NO [citarinostat]
How it was run: as §1

silmitasertib = compound: O=C(O)c1ccc2c(c1)nc(Nc1cccc(Cl)c1)c1ccncc12 [silmitasertib]
How it was run: as §1

[10] = compound: O=C1NC(=O)C(c2cnc3ccccn23)=C1c1cn2c3c(cc(F)cc13)CN(C(=O)N1CCCCC1)CC2
How it was run: as §1

[11] = compound: c1cc(OCCN2CCCCC2)cc(-c2n[nH]c3ccc(-c4nnc[nH]4)cc23)c1
How it was run: as §1

tipifarnib = compound: Cn1cncc1[C@@](N)(c1ccc(Cl)cc1)c1ccc2c(c1)c(-c1cccc(Cl)c1)cc(=O)n2C [tipifarnib]
How it was run: as §1

Target: TMEM184C (UniProt Q9NVA4)
- log2 fold change (bafetinib): -0.132
- log2 fold change [1]: -0.111
- log2 fold change (nilotinib): -0.007
- log2 fold change [2]: -0.047
- log2 fold change (dasatinib): 0.116
- log2 fold change [3]: -0.009
- log2 fold change [4]: 0.15
- log2 fold change [5]: -0.092
- log2 fold change (mubritinib): 0.01
- log2 fold change [6]: -0.185
- log2 fold change [7]: 0.069
- log2 fold change [8]: -0.401 (active)
- log2 fold change [9]: -0.07
- log2 fold change (entinostat): -0.218
- log2 fold change (vorinostat): 0.08
- log2 fold change (citarinostat): -0.065
- log2 fold change (silmitasertib): -0.004
- log2 fold change [10]: -0.055
- log2 fold change [11]: 0.022

Target: UNC119B (UniProt A6NIH7)
UniProt A6NIH7, sequence (A6NIH7 whole entry, looked up): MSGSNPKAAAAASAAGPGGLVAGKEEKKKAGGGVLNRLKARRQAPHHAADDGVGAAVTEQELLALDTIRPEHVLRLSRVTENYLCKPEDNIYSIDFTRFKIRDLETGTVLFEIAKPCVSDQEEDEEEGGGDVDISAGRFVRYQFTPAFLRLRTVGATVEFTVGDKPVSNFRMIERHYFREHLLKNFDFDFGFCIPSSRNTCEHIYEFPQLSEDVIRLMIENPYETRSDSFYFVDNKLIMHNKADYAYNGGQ
- log2 fold change (bafetinib): 0.424
- log2 fold change [1]: -0.006
- log2 fold change (nilotinib): 0.16
- log2 fold change [2]: -0.077
- log2 fold change (dasatinib): 0.069
- log2 fold change [3]: 0.173
- log2 fold change [4]: 0.428
- log2 fold change [5]: -0.089
- log2 fold change (tipifarnib): -0.143
- log2 fold change (mubritinib): 0.14
- log2 fold change [6]: -0.094
- log2 fold change [7]: 0.039
- log2 fold change [8]: 0.146
- log2 fold change [9]: 0.038
- log2 fold change (entinostat): 0.012
- log2 fold change (vorinostat): -0.055
- log2 fold change (citarinostat): 0.043
- log2 fold change (silmitasertib): 0.031
- log2 fold change [11]: 0.005

Target: XIAP (UniProt P98170)
UniProt P98170, sequence (P98170 whole entry, looked up): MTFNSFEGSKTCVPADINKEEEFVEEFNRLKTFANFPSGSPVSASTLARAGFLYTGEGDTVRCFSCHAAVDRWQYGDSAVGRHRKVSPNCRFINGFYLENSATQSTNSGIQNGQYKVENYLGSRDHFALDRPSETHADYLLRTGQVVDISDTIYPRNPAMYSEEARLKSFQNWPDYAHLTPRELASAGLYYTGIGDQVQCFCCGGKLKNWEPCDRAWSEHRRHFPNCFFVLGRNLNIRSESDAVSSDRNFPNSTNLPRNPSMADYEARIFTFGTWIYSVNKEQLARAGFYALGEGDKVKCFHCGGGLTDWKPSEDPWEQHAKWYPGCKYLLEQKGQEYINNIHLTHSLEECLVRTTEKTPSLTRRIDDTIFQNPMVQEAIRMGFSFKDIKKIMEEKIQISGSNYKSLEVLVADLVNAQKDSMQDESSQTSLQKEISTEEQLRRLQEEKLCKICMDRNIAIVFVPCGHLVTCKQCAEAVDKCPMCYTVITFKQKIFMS
- log2 fold change (bafetinib): -0.111
- log2 fold change [1]: -0.046
- log2 fold change (nilotinib): 0.366
- log2 fold change [2]: 0.061
- log2 fold change (dasatinib): -0.027
- log2 fold change [3]: -0.288
- log2 fold change [4]: 0.029
- log2 fold change (tipifarnib): -0.078
- log2 fold change (mubritinib): 0.095
- log2 fold change [6]: -0.004
- log2 fold change [7]: -0.12
- log2 fold change [8]: -0.113
- log2 fold change [9]: -0.001
- log2 fold change (entinostat): 0.009
- log2 fold change (vorinostat): 0.053
- log2 fold change (citarinostat): 0.091
- log2 fold change (silmitasertib): -0.029
- log2 fold change [10]: -0.047
- log2 fold change [11]: -0.106

Target: TMEM8A (UniProt Q9HCN3)
UniProt Q9HCN3, sequence (Q9HCN3 whole entry, looked up): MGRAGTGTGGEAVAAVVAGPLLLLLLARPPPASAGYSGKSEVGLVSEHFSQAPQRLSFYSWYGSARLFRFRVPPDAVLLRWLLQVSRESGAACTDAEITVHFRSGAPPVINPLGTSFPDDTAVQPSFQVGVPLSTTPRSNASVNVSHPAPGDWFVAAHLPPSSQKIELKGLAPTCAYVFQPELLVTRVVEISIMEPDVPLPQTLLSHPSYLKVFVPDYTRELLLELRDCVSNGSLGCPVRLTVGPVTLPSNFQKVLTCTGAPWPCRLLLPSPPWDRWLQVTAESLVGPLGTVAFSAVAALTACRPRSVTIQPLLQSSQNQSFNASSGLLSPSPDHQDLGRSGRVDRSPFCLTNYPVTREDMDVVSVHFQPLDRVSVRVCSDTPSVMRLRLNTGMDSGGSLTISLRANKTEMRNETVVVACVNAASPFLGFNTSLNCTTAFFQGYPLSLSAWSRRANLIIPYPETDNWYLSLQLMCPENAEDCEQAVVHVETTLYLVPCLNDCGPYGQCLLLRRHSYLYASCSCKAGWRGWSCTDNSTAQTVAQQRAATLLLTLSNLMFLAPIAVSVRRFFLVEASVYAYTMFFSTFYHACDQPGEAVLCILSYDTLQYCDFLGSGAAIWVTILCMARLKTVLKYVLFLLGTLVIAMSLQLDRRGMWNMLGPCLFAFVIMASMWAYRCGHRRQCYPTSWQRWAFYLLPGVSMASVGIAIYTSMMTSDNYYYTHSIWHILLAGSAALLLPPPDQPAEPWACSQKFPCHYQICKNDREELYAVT
- log2 fold change (bafetinib): -0.054
- log2 fold change [1]: 0.096
- log2 fold change (nilotinib): -0.033
- log2 fold change [2]: 0.071
- log2 fold change (dasatinib): -0.409
- log2 fold change [3]: 0.019
- log2 fold change [4]: -0.046
- log2 fold change [5]: 0
- log2 fold change (tipifarnib): 0.047
- log2 fold change (mubritinib): -0.001
- log2 fold change [6]: -0.059
- log2 fold change [8]: -0.393
- log2 fold change [9]: -0.048
- log2 fold change (entinostat): -0.485
- log2 fold change (vorinostat): -0.077
- log2 fold change (citarinostat): -0.037
- log2 fold change (silmitasertib): 0.053
- log2 fold change [11]: -0.056

Target: WDR62 isoform 4 (UniProt O43379)
- log2 fold change (bafetinib): -0.193
- log2 fold change [1]: 0.016
- log2 fold change (nilotinib): -0.149
- log2 fold change [2]: -0.041
- log2 fold change (dasatinib): -0.107
- log2 fold change [3]: -0.083
- log2 fold change [4]: 0.009
- log2 fold change [5]: 0.032
- log2 fold change (tipifarnib): 0.002
- log2 fold change (mubritinib): 0.024
- log2 fold change [6]: -0.07
- log2 fold change [7]: -0.099
- log2 fold change [8]: -0.052
- log2 fold change [9]: -0.038
- log2 fold change (entinostat): 0
- log2 fold change (vorinostat): 0.05
- log2 fold change (citarinostat): 0.054
- log2 fold change (silmitasertib): 0.073
- log2 fold change [10]: 0.01
- log2 fold change [11]: -0.07

Target: UBAP2L (UniProt F8W726)
- log2 fold change (bafetinib): 0.02
- log2 fold change [1]: -0.049
- log2 fold change (nilotinib): 0.151
- log2 fold change [2]: 0.063
- log2 fold change [3]: -0.109
- log2 fold change (tipifarnib): 0.245
- log2 fold change (mubritinib): -0.032
- log2 fold change [8]: 0.083
- log2 fold change (vorinostat): -0.033
- log2 fold change (citarinostat): 0.095
- log2 fold change (silmitasertib): 0.004
- log2 fold change [11]: -0.066

Target: VWA3B isoform 6 (UniProt Q502W6)
UniProt Q502W6, sequence (Q502W6 whole entry, looked up): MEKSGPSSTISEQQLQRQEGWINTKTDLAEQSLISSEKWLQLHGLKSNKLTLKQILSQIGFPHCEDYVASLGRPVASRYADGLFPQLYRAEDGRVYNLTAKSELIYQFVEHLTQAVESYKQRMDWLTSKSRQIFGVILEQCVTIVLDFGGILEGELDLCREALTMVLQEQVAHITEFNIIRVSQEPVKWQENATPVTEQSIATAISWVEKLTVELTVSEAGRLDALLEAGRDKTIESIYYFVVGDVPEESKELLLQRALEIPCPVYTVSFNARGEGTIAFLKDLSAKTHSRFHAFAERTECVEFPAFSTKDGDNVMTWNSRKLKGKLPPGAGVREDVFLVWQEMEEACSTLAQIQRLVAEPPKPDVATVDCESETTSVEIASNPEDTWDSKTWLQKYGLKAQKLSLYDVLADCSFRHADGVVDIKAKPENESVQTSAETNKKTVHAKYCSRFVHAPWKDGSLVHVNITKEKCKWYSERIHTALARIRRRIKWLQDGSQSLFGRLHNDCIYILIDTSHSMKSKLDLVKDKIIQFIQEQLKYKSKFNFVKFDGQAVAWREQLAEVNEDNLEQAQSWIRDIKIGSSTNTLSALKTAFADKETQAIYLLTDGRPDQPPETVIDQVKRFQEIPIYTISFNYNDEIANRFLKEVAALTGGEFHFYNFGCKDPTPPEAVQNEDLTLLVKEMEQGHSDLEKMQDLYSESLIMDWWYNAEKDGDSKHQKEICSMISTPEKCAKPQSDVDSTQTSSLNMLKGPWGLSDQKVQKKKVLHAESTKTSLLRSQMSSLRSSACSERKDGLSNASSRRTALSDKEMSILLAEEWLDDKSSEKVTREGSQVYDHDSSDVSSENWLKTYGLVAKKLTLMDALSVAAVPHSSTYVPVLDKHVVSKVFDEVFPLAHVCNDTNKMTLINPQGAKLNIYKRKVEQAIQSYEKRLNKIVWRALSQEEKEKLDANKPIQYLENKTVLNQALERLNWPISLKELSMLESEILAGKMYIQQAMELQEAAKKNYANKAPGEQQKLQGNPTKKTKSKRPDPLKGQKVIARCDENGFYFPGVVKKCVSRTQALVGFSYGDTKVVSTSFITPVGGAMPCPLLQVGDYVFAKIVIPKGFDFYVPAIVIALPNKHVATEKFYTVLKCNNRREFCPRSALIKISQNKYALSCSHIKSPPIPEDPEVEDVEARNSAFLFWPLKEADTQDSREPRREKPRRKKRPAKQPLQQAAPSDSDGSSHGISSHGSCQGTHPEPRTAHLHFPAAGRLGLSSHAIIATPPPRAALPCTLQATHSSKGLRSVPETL
- log2 fold change (bafetinib): 0.074
- log2 fold change [1]: 0.024
- log2 fold change (nilotinib): -0.128
- log2 fold change [2]: 0.075
- log2 fold change (dasatinib): 0.148
- log2 fold change [3]: -0.129
- log2 fold change [4]: 0.045
- log2 fold change [5]: 0.003
- log2 fold change (tipifarnib): 0.047
- log2 fold change (mubritinib): 0.014
- log2 fold change [7]: -0.271
- log2 fold change [8]: -0.023
- log2 fold change [9]: -0.059
- log2 fold change (vorinostat): 0.076
- log2 fold change (citarinostat): -0.128
- log2 fold change (silmitasertib): 0.162
- log2 fold change [10]: -0.009
- log2 fold change [11]: -0.076

Target: TMEM106B (UniProt Q9NUM4)
UniProt Q9NUM4, sequence (Q9NUM4 whole entry, looked up): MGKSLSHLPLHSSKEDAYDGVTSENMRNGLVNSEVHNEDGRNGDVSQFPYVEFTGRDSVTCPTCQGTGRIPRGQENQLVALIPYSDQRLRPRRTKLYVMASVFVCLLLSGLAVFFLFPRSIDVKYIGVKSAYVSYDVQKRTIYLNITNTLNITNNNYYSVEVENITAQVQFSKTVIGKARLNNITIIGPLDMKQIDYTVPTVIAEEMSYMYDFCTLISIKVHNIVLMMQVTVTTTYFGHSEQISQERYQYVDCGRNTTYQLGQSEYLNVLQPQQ
- log2 fold change (bafetinib): -0.094
- log2 fold change [1]: 0.035
- log2 fold change (nilotinib): -0.015
- log2 fold change [2]: 0.02
- log2 fold change (dasatinib): 0.098
- log2 fold change [3]: -0.007
- log2 fold change [4]: 0.083
- log2 fold change (tipifarnib): 0.029
- log2 fold change (mubritinib): 0.023
- log2 fold change [6]: -0.042
- log2 fold change [7]: -0.038
- log2 fold change [8]: -0.056
- log2 fold change [9]: -0.016
- log2 fold change (entinostat): 0.008
- log2 fold change (vorinostat): -0.023
- log2 fold change (citarinostat): 0.022
- log2 fold change (silmitasertib): 0.034
- log2 fold change [10]: 0
- log2 fold change [11]: 0.046

Target: TUT4 (UniProt Q5TAX3)
UniProt Q5TAX3, sequence (Q5TAX3 whole entry, looked up): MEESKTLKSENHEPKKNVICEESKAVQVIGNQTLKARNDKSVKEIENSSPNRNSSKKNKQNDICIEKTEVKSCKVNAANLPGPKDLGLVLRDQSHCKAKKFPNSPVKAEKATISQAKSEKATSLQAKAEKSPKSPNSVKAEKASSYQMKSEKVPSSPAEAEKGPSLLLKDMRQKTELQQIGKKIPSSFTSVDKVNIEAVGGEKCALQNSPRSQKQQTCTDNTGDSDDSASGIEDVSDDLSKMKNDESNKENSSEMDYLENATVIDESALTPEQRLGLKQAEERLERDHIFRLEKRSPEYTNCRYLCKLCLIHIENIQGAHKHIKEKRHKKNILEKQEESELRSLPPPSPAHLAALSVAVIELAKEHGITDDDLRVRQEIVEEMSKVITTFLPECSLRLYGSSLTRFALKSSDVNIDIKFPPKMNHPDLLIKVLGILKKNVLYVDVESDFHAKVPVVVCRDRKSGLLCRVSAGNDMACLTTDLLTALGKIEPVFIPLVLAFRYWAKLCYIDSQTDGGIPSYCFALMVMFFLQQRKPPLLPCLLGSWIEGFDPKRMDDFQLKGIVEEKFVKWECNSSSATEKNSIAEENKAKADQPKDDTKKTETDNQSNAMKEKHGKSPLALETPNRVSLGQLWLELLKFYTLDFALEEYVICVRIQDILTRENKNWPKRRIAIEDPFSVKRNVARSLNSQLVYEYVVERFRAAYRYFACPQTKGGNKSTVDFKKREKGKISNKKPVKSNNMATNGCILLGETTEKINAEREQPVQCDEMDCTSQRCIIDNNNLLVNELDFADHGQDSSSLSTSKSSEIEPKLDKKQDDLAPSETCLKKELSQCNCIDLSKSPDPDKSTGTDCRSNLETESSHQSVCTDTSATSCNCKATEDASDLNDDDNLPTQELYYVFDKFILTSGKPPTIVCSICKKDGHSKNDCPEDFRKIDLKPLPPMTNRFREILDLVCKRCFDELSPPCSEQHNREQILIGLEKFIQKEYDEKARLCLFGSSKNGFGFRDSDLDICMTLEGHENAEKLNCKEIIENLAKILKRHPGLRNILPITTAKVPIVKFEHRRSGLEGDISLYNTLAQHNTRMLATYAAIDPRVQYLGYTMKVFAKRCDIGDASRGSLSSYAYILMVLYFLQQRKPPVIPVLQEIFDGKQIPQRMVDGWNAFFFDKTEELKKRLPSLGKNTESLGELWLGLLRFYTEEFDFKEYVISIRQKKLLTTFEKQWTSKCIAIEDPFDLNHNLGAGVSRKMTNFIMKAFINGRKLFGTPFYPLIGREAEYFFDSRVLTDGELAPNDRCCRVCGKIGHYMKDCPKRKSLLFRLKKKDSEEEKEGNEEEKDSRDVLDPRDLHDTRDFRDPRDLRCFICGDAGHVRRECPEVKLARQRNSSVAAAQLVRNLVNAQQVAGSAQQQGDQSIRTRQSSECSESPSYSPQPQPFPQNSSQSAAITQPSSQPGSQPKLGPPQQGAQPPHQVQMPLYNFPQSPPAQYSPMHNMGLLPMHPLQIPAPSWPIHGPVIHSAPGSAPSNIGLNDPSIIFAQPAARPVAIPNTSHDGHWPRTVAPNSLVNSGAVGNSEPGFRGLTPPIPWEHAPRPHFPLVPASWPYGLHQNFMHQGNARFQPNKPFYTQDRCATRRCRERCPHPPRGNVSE
- log2 fold change (bafetinib): -0.281
- log2 fold change [1]: 0.074
- log2 fold change (nilotinib): -0.153
- log2 fold change [2]: 0.01
- log2 fold change (dasatinib): -0.105
- log2 fold change [3]: -0.116
- log2 fold change [4]: -0.097
- log2 fold change [5]: -0.066
- log2 fold change (tipifarnib): -0.049
- log2 fold change (mubritinib): -0.01
- log2 fold change [6]: 0.028
- log2 fold change [8]: 0.07
- log2 fold change [9]: -0.349
- log2 fold change (entinostat): 0.004
- log2 fold change (vorinostat): -0.032
- log2 fold change (citarinostat): -0.161
- log2 fold change (silmitasertib): 0.094
- log2 fold change [10]: 0.322
- log2 fold change [11]: -0.063

— the supplement of paper PMC10849652
